Measurements reported in PubChem BioAssay (NCATS).
Results filed as inconclusive are left out. Entries that show only a call come without a potency. Calls of active or inactive are those of the source. Calls follow the shape of the dose curve; as a rule, active = well fitted cell-killing curve with a large enough effect; inconclusive = small, poorly fitted or top-dose-only effect; inactive = flat fitted curve, though single readings scatter.

Experiment: Cell Viability - Mesenchymal (AID 546);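 also: cells exposed to compound for 40 hours before reading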
Conditions: mesenchymal cells viability, qHTS; series mostly up to 91.7 µM
From the text: NIH Chemical Genomics Center [NCGC]
NIH Molecular Libraries Screening Centers Network [MLSCN]
National Institutes of Environmental Health Sciences [NIEHS]
National Toxicology Program [NTP]
We have developed a 1536-well cell-based assay for quantitative high throughput screening (qHTS) against a number of cell lines to determine in vitro cytotoxicity of small molecules. This particular assay uses the kidney mesenchymal cell line which is derived from normal human renal glomeruli.
NCGC Assay Protocol Summary:
The CellTiter-Glo luminescent cell viability assay (Promega) is a homogeneous method to measure the number of viable cells in culture. The end point readout of this assay is based on quantitation of intracellular ATP, an indicator of metabolic activity, using the luciferase reaction. Luciferase catalyzes the oxidation of beetle Luciferin to oxyluciferin and light in the presence of ATP. The luminescent signal is proportional to amount of ATP present.
Using the CellTiter-Glo luminescent cell viability assay, the amount of cellular ATP was measured in the kidney mesenchymal cell line with complete culture medium following compound treatment for 40 hours. The assay was performed in opaque white Kalypsys 1536-well plates. In the screen, tamoxifen and doxorubicin were used as positive controls. Library compounds were measured for their ability to cause acute toxicity in the cell line, as reflected by a decrease in intracellular ATP levels, in a concentration-dependent manner. […] AC50 values were determined from concentration-response data modeled with the standard Hill equation.
qHTS protocol for CellTiter Glo kidney mesenchymal cells cellular assay
[Step] [Parameter] [Value] [Description]
1. Reagent; 5 uL; 1000 kidney mesenchymal cells/well
2. Time; 5 hr; 37 °C incubation
4. Controls; 23 nL; Tamoxifen 0.34 uM to 100 uM & Doxorubicin 0.02 nM to 100 uM
5. Time; 40 hr; 37 °C incubation
6. Reagent; 5 uL; CellTiter Glo reagent
7. Time; 20 min; Room Temperature
8. Detection; Luminescence; Viewlux plate reader
Keywords: cell viability, cytotoxicity, Kidney mesenchymal cell line, luminescence, NTPHTS, NTPHTS_NCGC, NIEHS, EPA, DSSTox, MLSMR, MLSCN, NIH Roadmap, qHTS, NCGC
In the case of `CC(C)CC(C)N` (stereo not given), the Potency is reported as “inactive”. For `CSSC`, the Potency was “inactive”. With `CCCCC#N` the Potency was “inactive”. For `O=[N+]([O-])c1ccccc1CCl`, the Potency was “inactive”. With `Cc1cc(C)cc(OP(=O)(Oc2cc(C)cc(C)c2)Oc2cc(C)cc(C)c2)c1` the Potency was “inactive”. With `Cc1ccc(N)cc1Cl` the Potency was “inactive”. In the case of `CC(C)(C)C(O)(CCc1ccc(Cl)cc1)Cn1cncn1` (stereo not given), the Potency is reported as “inactive”. For `ClCC(Cl)Cl`, the Potency was “inactive”. With `c1ccc(P(c2ccccc2)c2ccccc2)cc1` the Potency was “inactive”. In the case of `CCC#N`, the Potency is reported as “inactive”. With `ClCCOCCCl` the Potency was “inactive”. In the case of `Oc1cccc(Cl)c1`, the Potency is reported as “inactive”. In the case of `O=C(O)C(Br)Br`, the Potency is reported as “inactive”. With `C=CCCC#N` the Potency was “inactive”. For `ClCCOCOCCCl`, the Potency was “inactive”. In the case of `Clc1cccc2ccccc12`, the Potency is reported as “inactive”. In the case of `CC1CC(=O)O1` (stereo not given), the Potency is reported as “inactive”. With `S=C1NCCN1` the Potency was “inactive”. In the case of `CN(C)c1ccccc1`, the Potency is reported as “inactive”. For `O=[N+]([O-])c1ccc(Cl)c(Cl)c1Cl`, the Potency was “inactive”. For `O=C(O)c1cc(Cl)ccc1Cl`, the Potency was “inactive”. For `CCN(CC)CCO`, the Potency was “inactive”. In the case of `Cc1cccc(C)c1N`, the Potency is reported as “inactive”. With `CC(C)(OOC(C)(C)c1ccccc1)c1ccccc1` the Potency was “inactive”. For `O=C(Cc1ccccc1)OCc1ccccc1`, the Potency was “inactive”. With `O=C(O)CCl` the Potency was “inactive”. With `Nc1ccc([N+](=O)[O-])cc1[N+](=O)[O-]` the Potency was “inactive”. With `CC(C)(C)c1ccccc1O` the Potency was “inactive”. For `OCCBr`, the Potency was “inactive”. In the case of `Nc1c(Cl)cc([N+](=O)[O-])cc1Cl`, the Potency is reported as “inactive”. For `O=S(=O)(O)F`, the Potency was “inactive”. With `ClP(Cl)(Cl)(Cl)Cl` the Potency was “inactive”. In the case of `N#CCCC#N`, the Potency is reported as “inactive”. In the case of `O=[N+]([O-])c1ccccc1-c1ccccc1`, the Potency is reported as “inactive”. For `CN=C=O`, the Potency was “inactive”. For `CN(C)C(=O)Nc1cccc(C(F)(F)F)c1`, the Potency was “inactive”. With `O=[N+]([O-])c1cc(Cl)c(Cl)cc1Cl` the Potency was “inactive”. With `CCN(N=O)C(N)=O` the Potency was “inactive”. For `CC(C)OS(C)(=O)=O`, the Potency was “inactive”. For `Nc1ccc(-c2ccccc2)cc1`, the Potency was “inactive”.
